This note sets out measurements from PubChem BioAssay (NCI).

Structures are written as SMILES. The panel holds about 83,000 compounds, 20% with a hit somewhere; the sample as a whole holds those more often.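 Interpretation: 100, growth as untreated; towards 0, rising growth inhibition; 0, no net growth; 0 to -100, cell death. Compounds scoring below 10 were considered active.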 Unmarked numbers belong to inactive results. Calls of active or inactive are those of the source.

The assay concerns SK-MEL-28 melanoma. Put plainly: NCI-60 one-dose screen, 48 h (100 = growth as untreated, 0 = no growth, -100 = all killed). The settings on record: 10 µM unless noted. Here is the method:
Growth inhibition of the SK-MEL-28 human tumor cell line is measured as a screen for anti-cancer activity. Cells are grown in 96 well plates and exposed to the test compound for 48 hours. Compounds are tested at a single concentration, which is 10^-5 M for most compounds. The reported endpoint is percent growth (GI% or GIPRCNT), where numbers from 0 - 100% represent growth inhibition, and numbers from -100% - 0 represent cell death. For example, a value of 40 represents 60% growth inhibition. A value of 0 means no net growth occurred over the course of the experiment. A value of -40 indicates 40% of cells at the beginning of the experiment died by the end of the experiment. A value of -100 means all cells are dead at the end of the experiment.
NCI-60 Human Tumor Cell Lines Screen was performed using the standard one-dose NCI protocol, which is described in more detail at https://dtp.cancer.gov/discovery_development/nci-60/default.htm.
Compounds with GIPRCNT values below 10 were considered active. Activity score was based on GIPRCNT using the following formula: […]
Score is 0 for GIPRCNT values of 100 or above, 50 for GIPRCNT values of 0, and 100 for GIPRCNT values of -100.
As to `CCN1C(=O)N(CC)C2C1NN=c1s/c(=C3\C(=O)N(CC(C)C)c4ccccc43)c(=O)n12` (stereo not given), the growth is 51%. The result for `O=C(O)/C=C/C(=O)Nc1cccc(Cn2nnc3cc(Cl)c(Cl)cc32)c1` reads 106%.

In the case of `CN1CCN(C(=O)[C@@]2(C)CC[C@]3(C)CC[C@]4(C)C(=CC[C@@H]5[C@@]6(C)CCC(=O)NC(C)(C)[C@@H]6CC[C@]54C)[C@@H]3C2)CC1`, the growth was -6.92% (active). In the case of `N=C(N)c1ccc(-c2ccc(-c3ccccc3)s2)cc1` it was 113%. In the case of `C=C(C)[C@@H]1CC[C@]2(C(=O)N3CCN(C)CC3)CC[C@]3(C)[C@H](CC[C@@H]4[C@@]5(C)CC[C@H](OC(=O)c6ccccc6C(=O)O)C(C)(C)[C@@H]5CC[C@]43C)[C@@H]12` it was 105%. In the case of `O=C1Nc2ccccc2/C1=C\c1c[nH]c2ccc(Br)cc12` it was 72.7%. For the molecule `Cc1ncc(C(=O)Nc2ccc(CN3CCN(C)CC3)c(C(F)(F)F)c2)cc1C#Cc1cnc(N)c2ncccc12`, the growth is -77.4% (active). In the case of `N#C/C(=C\c1ccc(-c2cccc(C(F)(F)F)c2)o1)c1ccccc1` it was 98.4%; in that of `O=C(c1c[nH]c2ccccc12)c1n[nH]c(=S)n1-c1cccc(Br)c1`, 105%; in that of `CCNC(=O)Oc1ccc(/C(=C(/CC)Cc2ccccc2)c2ccc(OCCN3CCCC3)cc2)cc1`, 99%. Turning to `c1nc2ccc(-c3cc4ccc5[nH]ncc5c4c4c3CCCC4)cc2[nH]1`, the growth is 41.7%. The result for `CCOC(=O)c1c(C)nc2c(c1N)CC(=O)N2Cc1ccc(OC)cc1` reads 55%; that for `O=C1/C(=C/c2ccc(F)cc2)CN(C(=O)C(Cl)Cl)C/C1=C\c1ccc(F)cc1`, -72.1% (active); that for `N#Cc1cccc(C2C3=C(COC3=O)N(CCO)c3cc4c(cc32)CCC4)c1` (stereo not given), 51.2%. The result for `C=C(C)[C@@H]1CC[C@]2(C(N)=O)CC[C@]3(C)[C@H](CC[C@@H]4[C@@]5(C)CC[C@H](OCCC#N)C(C)(C)[C@@H]5CC[C@]43C)[C@@H]12` reads 92.8%; that for `C#Cc1cccc(Nc2nc(C)nc3cc(NC(=O)CCl)ccc23)c1`, -81.9% (active); that for `O=C1c2ccccc2C(=O)c2c1cc1c(c2[N+](=O)[O-])OCO1`, 103%. In the case of `Ic1ccccc1I` it was 108%; in that of `O=C(Nc1ccccc1[N+](=O)[O-])c1ccc(Cl)c(Cl)c1`, 105%.

Regarding `Fc1cccc(-c2ccc3c(c2)C2(CCNCC2)CN3)c1`, the growth was 116%.

On to `O=C(O)c1ccc(-c2ccc(/C=N/Nc3nc(Nc4ccccc4)nc(N4CCCCC4)n3)o2)cc1`, for which the growth is 78.9%. With `C=C1CC[C@@H]2C(C)(C)[C@@H](O)CC[C@@]2(C)[C@@H]1COc1ccc2ccc(=O)oc2c1`, the growth is 92.3%. In the case of `COc1ccc(Nc2ncccc2/C=C/C(=O)c2cc(OC)c(OC)c(OC)c2)cc1` it was -77% (active); in that of `COc1cc2c(c(OC)c1OC)C(=O)CC(c1cccc(NC(=O)c3ccc(C#N)cc3)c1)O2` (stereo not given), 90.6%; in that of `CCOC(=O)C1=C(C)C(Cl)=N/C1=C\c1[nH]c(Cl)c(C)c1C(=O)OCC`, 122%. The result for `N[C@H]1CCC[C@@H]1NCCCCN1C(=O)c2cccc3cc([N+](=O)[O-])cc(c23)C1=O` reads 93.6%. For the molecule `FC(F)(F)c1ccc(Cn2cc(CSc3nc4ccccc4s3)nn2)cc1`, the growth is 105%. In the case of `O=C(NNc1cnccn1)c1nc2cc(F)ccc2n2cccc12` it was 21%; in that of `CS(=O)(=O)c1ccc(NC(=O)c2ccccc2)nc1`, 112%; in that of `C=CC(=O)Nc1ccc(Nc2nccc(-c3ccc(N4CCCC4)c(C#N)c3)n2)cc1`, -46.1% (active).

Take `Cc1ccc(-c2nc(N3CCNCC3)c3oc(-c4ccc(C)cc4)nc3n2)cc1`: the growth is 83.6%. In the case of `COCCn1cc(-c2csc(-c3c[nH]c4ccc(Br)cc34)n2)c2cccnc21` it was 52.3%; in that of `CCN(CC)Cc1cc(Nc2ccnc3cc(Cl)ccc23)ccc1O`, 94.9%. In the case of `Cc1c(CN)cc(-c2ccc(Cl)cc2)n1-c1ccccc1` it was 114%; in that of `CN1CCN(CCOc2ccc(-c3cnc4c(-c5ccc(F)cc5)cnn4c3)cc2)CC1`, 79.4%; in that of `O=S1(=O)C=C(c2ccccc2)C(c2ccccc2)=C1`, 17.9%. Consider `O=C(C1CCCCC1)[C@@H]1[C@]2(C(=O)NC3CCCCC32)[C@@H]2CCCN2[C@@]12C(=O)NC1CCC(Cl)CC12` (stereo not given in full), for which the growth was -83% [100 µM] (active). In the case of `CSc1nc(C)c([N+](=O)[O-])c(N)n1` it was 120%; in that of `O=C(CN1CCCCCC1)Nc1nc2ccc(NCc3ccc(Cl)cc3)cc2s1`, 104%.

As for `O=S(=O)(NCCNc1nccc(-c2c(-c3ccc(F)c(O)c3)nc3sccn23)n1)c1ccc(F)cc1`, the growth is 20.5%.
